Assay outcomes as filed in PubChem BioAssay.
LDHA block: LDHA (human) enzyme inhibition. P00338. actives 0.15% (n = 480,000). AID 1347041. activity change, % (values are at about 110 or 230 µM). purified LDHA, NADH/diaphorase-resazurin fluorescence; stronger effect = lower value; in the data active means activity change below about -30%; inconclusive means mostly about -25% to -30%;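 further: plate controls were DMSO wells for no effect and wells without enzyme for full effect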
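Enzyme activity of human lactate dehydrogenase 5 (2 nM; 0.06 mM NADH, 0.2 mM pyruvate, 5 min, RT) is measured via a resazurin/diaphorase fluorescence readout of residual NADH.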
RORgamma inh: blocks mouse ROR gamma transcriptional activity. Drosophila S2 Gal4-RORgamma UAS-luciferase reporter, 20 h. actives 5.4% (n = 310,000). Potency, µM (series often up to 53.6 µM), without a hit: top-dose activity change, negative = inhibition, usual class: inhibitors; further: potency means the concentration at half of the fitted maximal effect; nearly all actives have a fitted effect of over 60% in size
Target sequence (P51450 whole entry, looked up, the tested form may be a part): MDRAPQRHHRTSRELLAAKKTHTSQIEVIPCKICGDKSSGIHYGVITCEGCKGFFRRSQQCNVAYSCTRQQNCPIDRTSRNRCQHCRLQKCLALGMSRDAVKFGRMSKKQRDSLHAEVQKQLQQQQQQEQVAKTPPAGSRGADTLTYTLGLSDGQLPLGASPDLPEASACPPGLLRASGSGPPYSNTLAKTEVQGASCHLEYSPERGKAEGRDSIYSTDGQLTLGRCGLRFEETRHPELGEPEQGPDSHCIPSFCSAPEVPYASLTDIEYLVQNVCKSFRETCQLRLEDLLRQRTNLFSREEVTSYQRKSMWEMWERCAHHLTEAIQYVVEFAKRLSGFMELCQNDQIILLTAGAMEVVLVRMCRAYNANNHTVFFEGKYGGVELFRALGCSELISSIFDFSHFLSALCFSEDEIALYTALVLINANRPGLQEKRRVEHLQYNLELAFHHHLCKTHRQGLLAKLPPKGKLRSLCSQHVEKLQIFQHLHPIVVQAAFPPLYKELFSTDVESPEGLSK
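Compounds are pin-transferred onto Drosophila Schneider cells expressing a copper-inducible Gal4–ROR gamma transactivation domain fusion. After 1 hr, copper sulfate is added to 700 uM final; luciferase is read 20 hr later.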
VP16 counter: Gal4-VP16 reporter inhibition counter-screen | Drosophila S2 Gal4-VP16 UAS-luciferase, luminescence, 20 h | Potency, µM (titrated, usually from 53.6 µM), for the others: at the highest dose activity, negative = inhibition, hits mostly inhibitors | actives 3.5% (n = 310,000) | AID 2546;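 further: Gal4-VP16 expression switched on by copper sulfate through the metallothionein promoter; potency means the concentration at half of the fitted maximal effect; nearly all actives have a fitted effect of over 50% in size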
TDP1 cell noCPT: qHTS for Inhibitors of human tyrosyl-DNA phosphodiesterase 1 (TDP1): qHTS in cells in absence of CPT; DT40 Tdp1-/- hTDP1 cells, no CPT, ATP luminescence, 48 h; Potency, µM (top dose mostly 46.2 µM), without a hit: top-dose activity change, negative = growth inhibition, usual class: inhibitors; actives 15% (n = 420,000); further: potency means the concentration at half of the fitted maximal effect; nearly all actives have a fitted effect of over 55% in size
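No-CPT arm: Tdp1-/-;hTDP1 DT40 cells (400/well) plus compounds, incubated ≥48 hr at 37 °C. Readout CellTiter-Glo luminescence.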
DT40 TDP1 CPT: DT40-hTDP1 cell growth loss with CPT; AID 686979; chicken DT40 Tdp1-/-;hTDP1 cells + 20 nM CPT, ATP luminescence, 48 h; actives 12% (n = 420,000); Potency, µM (highest dose often 46.2 µM), for the others: at the top dose activity change, negative = growth inhibition, actives largely listed as inhibitors; further: potency means the concentration at half of the fitted maximal effect; nearly all actives have a fitted effect of over 55% in size
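Chicken DT40 Tdp1-/- cells complemented with human TDP1, 400 cells/well, exposed to compounds plus 20 nM camptothecin for at least 48 h at 37 C; viability read as ATP content by CellTiter-Glo luminescence.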
IL1B secr inh: inhibitors of inflammasome signaling (IL-1 beta secretion); activity change, % at 57.5 µM; AID 743279; THP-1 LPS/ATP IL-1B secretion, AlphaLISA, 16 h; stronger effect = lower value; actives 4.7% (n = 360,000); in the data active means activity change below about -50%; inconclusive means mostly about -30% to -49%
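THP-1 cells pretreated 1 hr with compounds (up to 57.5 uM final), then stimulated with LPS (250 ng/mL final) plus ATP (1.25 mM final); secreted IL-1B measured by AlphaLISA after 16 hr, decreased signal indicating inhibition.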
An asterisk follows results filed as active; ? = inconclusive; . = no result given. An excerpt weighted towards active compounds, which were near 18% of everything screened. Unless noted, the call rests on the fitted dose curve; in most records, active means well fitted curve in the direction sought with a large enough effect; inconclusive means small, poorly fitted or top-dose-only effect, or another doubt; inactive means no such curve, though single readings can be large; an effect the other way counts as inactive or inconclusive. Unless noted, on the % scale 0 is the no-effect control and ±100 the full control effect.

SMILES	LDHA block	RORgamma inh	VP16 counter	TDP1 cell noCPT	DT40 TDP1 CPT	IL1B secr inh
Oc1ccc(C2(c3ccccc3O)CCCCC2)cc1	2	.	.	.	.	.
CNC(=O)c1nn(CC(=O)N(CCc2ccccc2)Cc2ccccc2)c(=O)c2ccccc12	6	.	.	.	.	.
COc1cccc(-c2csc(-c3nc(-c4ccc(C)cc4)c(C)s3)n2)c1	10	.	.	.	.	.
CC1(C)CC(n2c(NCCO)nc3c(c2=O)C2(CCCC2)Cc2ccccc2-3)CCO1 (stereo not drawn)	-2	-21%	6%	?	?	-66*
NC(=S)N/N=C/c1ccc(-c2ccccc2)o1	-5	1.4µM*	5µM*	?	?	-24
CCc1ccsc1C(=O)N(CC#N)C1CC1	1	.	.	.	.	.
O=S(=O)(NCCO)c1ccc2c(c1)Cc1cc(S(=O)(=O)NCCO)ccc1-2	-4	12%	5%	-1%	1%	-12
CCOc1ccc(NC(=O)C2=C(C)C(=O)OC23CCC(C)CC3)cc1 (stereo not drawn)	0	-1%	7%	16µM*	?	-18
CCCCCCCCCCC(=O)c1ccc(Cl)cc1	9	.	.	.	.	.
Cc1nc2ccc(C(=O)OC(C)C(=O)NC3CC3)cc2nc1C (stereo not drawn)	2	.	.	.	.	.
Cc1noc(C)c1C(=O)Nc1nc2ccc(F)cc2s1	-14	.	.	-25%	4%	25
COc1ccc(-c2c(C(=O)O)sc3c2NC(=O)CC32C(=O)Nc3c(C)cccc32)cc1 (stereo not drawn)	-7	.	.	.	.	.
Cc1ccc2sc(N(CCCN(C)C)C(=O)c3ccc(S(=O)(=O)N(C)Cc4ccccc4)cc3)nc2c1C	1	.	.	?	?	-93*
Cc1ccccc1OCC(O)Cn1c(NCc2ccco2)nc2c1c(=O)n(C)c(=O)n2C (stereo not drawn)	0	-7%	?	10µM*	12µM*	19
Cc1ccccc1CN1C(=O)c2ccccc2Sc2ccc(C(=O)N3CCOCC3)cc21	1	.	.	18µM*	?	.
O=C(NCc1nnc(SCC(=O)N2CCN(c3ccccc3)CC2)o1)c1ccc(F)cc1	1	?	-15%	21µM*	?	51
Cc1ccc(S(=O)(=O)N2CCCN(C(C(=O)NC3CC3)c3ccccc3)CC2)cc1 (stereo not drawn)	-8	.	.	.	.	.
Cc1cc2ccccc2n1CC(=O)Nc1ccccc1	6	.	.	.	.	.
CC(=O)c1cccc(NC(=O)C(Sc2nnc(-c3ccoc3C)o2)c2ccccc2)c1 (stereo not drawn)	1	.	.	.	.	.
Fc1ccc(NC(=S)Nc2cccc3ccccc23)cc1F	5	11µM*	?	16µM*	?	2
O=C(CC1CCCC1)OCC(=O)c1ccc(Cl)cc1	-4	.	.	.	.	.
Cc1cccc(C(=O)NNC(=S)NC(=O)/C=C/c2ccccc2)c1	-20	.	.	.	.	.
O=C(COC(=O)CSc1ccc([N+](=O)[O-])cc1)NCCc1ccccc1	0	.	.	8%	-3%	-3
CCN(CC)C(=O)CSC1=N/C(=C/c2ccco2)C(=O)N1c1ccc(OC)c(Cl)c1	-3	-21%	?	?	21µM*	-54*
CCCc1nc(NCc2ccccn2)c2nnn(Cc3ccccc3F)c2n1	-2	45%	?	?	?	-9
CCN1CCN(S(=O)(=O)c2ccc(Cl)c(C(=O)Nc3cc(Cl)ccc3N3CCOCC3)c2)CC1	-11	0%	1%	?	?	-62*
Cc1ccc(Cn2c(/C=C/c3ccco3)nc3ccccc32)cc1	-4	11µM*	?	15µM*	?	-105*
CCOC(=O)N(C)c1c(CC)nc2c(OCc3ccccc3OC)cccn12	6	.	.	16µM*	21µM*	21
